# Whole data set: some 16,000 sequences, median “e-score” near -0.044, cut for the highest 2% near 0.38. The sample holds the highest values, similar sequences and a random draw of the others, so the mix is not that of the screen.
# Target: T1, GST-NbGlk1(82-244) (Nicotiana benthamiana)
# T1 chain: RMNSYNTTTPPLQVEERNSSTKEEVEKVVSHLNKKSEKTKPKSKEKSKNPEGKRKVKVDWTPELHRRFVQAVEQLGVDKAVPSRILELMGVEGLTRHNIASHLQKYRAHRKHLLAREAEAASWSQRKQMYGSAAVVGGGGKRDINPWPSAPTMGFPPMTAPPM
# Experiment: protein-binding microarray; NbGlk1 is a Golden2-like transcription factor of Nicotiana benthamiana; high values mean tight binding
# Settings: protein: recombinant; tags: GST (pTH6838); dsDNA, one strand shown
row,Sequence,binding signal
1,AACGTATC,0.322 ± 0.0281 E-score
2,ATCGCCAC,0.22 ± 0.062 E-score
3,AGATACGC,0.422 ± 0.0238 E-score
4,ATTCGCTC,0.231 ± 0.0553 E-score
5,AGTATCCG,0.328 ± 0.0412 E-score
6,ATGCAATC,0.4516 ± 0.0024 E-score
7,ACTAAGAT,0.231 ± 0.0287 E-score
8,AAGATTCA,0.205 ± 0.0308 E-score
9,ATGATTCC,0.306 ± 0.0505 E-score
10,ATCTCTCA,0.295 ± 0.0129 E-score
11,ATCCTTGA,0.218 ± 0.0175 E-score
12,ATAATTTC,0.227 ± 0.0306 E-score
13,ATGATTAC,0.302 ± 0.0176 E-score
14,ATCTTTTG,0.24 ± 0.0872 E-score
15,AAATATTC,0.306 ± 0.0275 E-score
16,ACGATTTC,0.411 ± 0.0236 E-score
17,ATATTCAC,0.208 ± 0.132 E-score
18,AATCGCGT,0.352 ± 0.0711 E-score
19,AGATCCAA,0.262 ± 0.127 E-score
20,AAATATGC,0.234 ± 0.0807 E-score
21,ATCCAGTG,0.221 ± 0.123 E-score
22,AAAATTAC,0.203 ± 0.0427 E-score

row,Sequence,binding signal
1,ATCGGAGA,0.249 ± 0.0227 E-score
2,CACGATCG,0.23 ± 0.0866 E-score
3,AAAGATTC,0.401 ± 0.00855 E-score
4,AGATATCC,0.47954 ± 0.00034 E-score
5,ATCTGTAG,0.3 ± 0.055 E-score
6,ATACGAGA,0.231 ± 0.0125 E-score
7,ATTTTCGG,0.237 ± 0.0617 E-score
8,AGTAAATC,0.241 ± 0.0671 E-score
9,ATTTATAA,0.229 ± 0.0487 E-score
10,ATCCCTTA,0.215 ± 0.0752 E-score
11,AGAGAGAT,0.241 ± 0.0533 E-score
12,AGATCCAC,0.287 ± 0.0119 E-score
13,AGGAGATA,0.228 ± 0.0512 E-score
14,AGGATTTG,0.383 ± 0.0174 E-score
15,ATATTTTG,0.274 ± 0.0771 E-score
16,ATTGCGCG,0.378 ± 0.00773 E-score
17,AGAATCAG,0.39 ± 0.0152 E-score
18,ACCTAGAT,0.291 ± 0.0209 E-score
19,ACAGATAC,0.276 ± 0.00718 E-score
20,CAATCTGA,0.375 ± 0.0502 E-score
21,ATCTAAGA,0.26 ± 0.0102 E-score
22,ATTCACAA,0.218 ± 0.0225 E-score

row,Sequence,binding signal
1,AGATTCAC,0.289 ± 0.0335 E-score
2,CAGATATC,0.4684 ± 0.00421 E-score
3,CAAGATAC,0.263 ± 0.0221 E-score
4,AAGATTAC,0.454 ± 0.0269 E-score
5,AAATCCTA,0.417 ± 0.00908 E-score
6,ACATATCT,0.344 ± 0.0128 E-score
7,AGGATTAT,0.31 ± 0.0692 E-score
8,AAAATCCA,0.454 ± 0.016 E-score
9,ATAGCAAT,0.321 ± 0.015 E-score
10,ATCCTGCA,0.261 ± 0.126 E-score
11,AACTAGAT,0.208 ± 0.0834 E-score
12,ACATAGAT,0.223 ± 0.0149 E-score
13,ATAGATTC,0.437 ± 0.0195 E-score
14,AGAAATCG,0.338 ± 0.0619 E-score
15,AGTGAAAT,0.208 ± 0.0317 E-score
16,AATCTAGT,0.421 ± 0.0336 E-score
17,ACGTATAA,0.241 ± 0.0276 E-score
18,AGATCCTC,0.387 ± 0.0145 E-score
19,AATCCTAG,0.388 ± 0.0422 E-score
20,ATTTGCTC,0.253 ± 0.0795 E-score
21,ACGATTCG,0.324 ± 0.025 E-score
22,AGATTCGA,0.389 ± 0.00837 E-score

row,Sequence,binding signal
1,ATTCCTTG,0.228 ± 0.115 E-score
2,AGATCTAC,0.347 ± 0.0432 E-score
3,AGAATCTC,0.469 ± 0.0125 E-score
4,AAGATTCG,0.41 ± 0.0145 E-score
5,ATATCTTA,0.408 ± 0.0113 E-score
6,AATCCGCG,0.396 ± 0.0375 E-score
7,AGATTCCT,0.4552 ± 0.00311 E-score
8,AGAAGATA,0.26 ± 0.0155 E-score
9,AATCTTGT,0.397 ± 0.0291 E-score
10,ATCGTGGA,0.273 ± 0.0839 E-score
11,ATAATCGC,0.207 ± 0.0834 E-score
12,ACGGATTG,0.277 ± 0.0929 E-score
13,AATCTGGT,0.443 ± 0.0103 E-score
14,CAGAATCC,0.447 ± 0.0238 E-score
15,CAAAATCC,0.42 ± 0.00492 E-score
16,ATCTATAG,0.288 ± 0.0139 E-score
17,ATCACGTA,0.257 ± 0.0112 E-score
18,ATATAGAT,0.352 ± 0.0482 E-score
19,ATCCCGTA,0.31 ± 0.0475 E-score
20,ATCCCGAT,0.294 ± 0.0618 E-score
21,ATTCCATA,0.257 ± 0.00403 E-score
22,ATTGCCCC,0.205 ± 0.0299 E-score

row,Sequence,binding signal
1,AATCATAT,0.28 ± 0.0597 E-score
2,ATTACCCA,0.234 ± 0.0351 E-score
3,ATACCGCA,0.211 ± 0.101 E-score
4,ATCCCAAG,0.206 ± 0.0761 E-score
5,ATCCTAGC,0.237 ± 0.018 E-score
6,AATTCCCC,0.225 ± 0.0402 E-score
7,AAATCGTG,0.365 ± 0.0286 E-score
8,ATATGCTG,0.258 ± 0.0732 E-score
9,AGCGAAAT,0.343 ± 0.064 E-score
10,AATCACAA,0.346 ± 0.0519 E-score
11,AATCATGT,0.304 ± 0.0651 E-score
12,AATCCCTG,0.283 ± 0.0408 E-score
13,ATGGATTA,0.326 ± 0.0123 E-score
14,ATAAGATA,0.301 ± 0.0184 E-score
15,ATCGATAC,0.245 ± 0.0652 E-score
16,ACCGAATC,0.363 ± 0.0171 E-score
17,AAGAATCC,0.455 ± 0.016 E-score
18,ACCGATAT,0.364 ± 0.00959 E-score
19,ACGATTCC,0.4 ± 0.0168 E-score
20,AATATTGC,0.225 ± 0.0215 E-score
21,ATCTCCAG,0.293 ± 0.0251 E-score
